# SF-1 inh: inhibitors of human nuclear receptor SF-1. 65,000 tested, 0.55% active. inhibition, % at 10 µM. CHO-K1 Gal4-SF-1 LBD luciferase reporter. AID 525;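 active = inhibition above the mean inhibition of all tested compounds plus 3 SD, cut at about 48% in these data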;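 also: 0% = SF-1 transfected cells with DMSO and 100% = mock-transfected cells lacking SF-1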
# Target sequence (Q13285 whole entry, looked up, the tested form may be a part): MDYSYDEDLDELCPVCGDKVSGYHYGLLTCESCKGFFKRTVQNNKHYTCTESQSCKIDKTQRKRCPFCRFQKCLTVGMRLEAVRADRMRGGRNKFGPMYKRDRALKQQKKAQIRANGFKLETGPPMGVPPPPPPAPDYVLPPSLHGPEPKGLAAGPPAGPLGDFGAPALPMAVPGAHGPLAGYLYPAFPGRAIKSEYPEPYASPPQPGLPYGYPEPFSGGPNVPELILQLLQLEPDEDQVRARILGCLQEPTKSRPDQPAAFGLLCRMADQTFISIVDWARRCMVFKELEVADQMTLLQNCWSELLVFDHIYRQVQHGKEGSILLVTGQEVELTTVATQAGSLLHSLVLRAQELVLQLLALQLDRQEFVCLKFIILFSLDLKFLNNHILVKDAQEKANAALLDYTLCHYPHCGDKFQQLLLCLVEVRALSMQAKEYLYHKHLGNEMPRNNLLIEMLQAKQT
# The depositor's hits bear a star. This is one part of a sample in which hits are shown more often than they occur.
SMILES,SF-1 inh
CN=c1scc(C)n1/N=C/c1ccc(O)cc1O,51.8*
O=C(OCC(=O)N1CCOCC1)C(c1ccccc1)c1ccccc1,-3.1
CC(C)(C)c1ccc(-c2conc2N)cc1,-51.6
CC(=O)c1c(C)[nH]c(C(=O)OCCCCN2C(=O)c3ccccc3C2=O)c1C,84.3*
O=C(CN1C(=O)NC2(CCCCCC2)C1=O)c1ccc2c(c1)OCCO2,-88.7
CC(=O)Nc1cccc(NC(=O)c2cc3ccccc3o2)c1,-87.2
O=C(OC(C(=O)NCc1cccs1)c1ccccc1Cl)c1ccco1 (stereo unspecified),9.5
O=C(O)CCC(=O)N1CCN(c2cccc(Cl)c2)CC1,-9.9
Cn1c(SCC(=O)Nc2cc(=O)n(C)c(=O)n2C)nnc1-c1cccs1,-6.1
COc1ccc(-c2noc(CCC(=O)NCCN3CCN(c4ccccc4F)CC3)n2)cc1,5.2
Cc1nc(NCc2ccco2)c2oc3ccccc3c2n1,18.5
Cc1nc(NCCc2cnc[nH]2)c2oc3ccccc3c2n1,1.5
Fc1ccc(-c2nnc(NC3=NCCCCC3)o2)cc1,62.5*
O=C1OCCC1Sc1nnc(-c2ccc3c(c2)OCO3)n1-c1ccccc1 (stereo unspecified),3.8
O=C(CSc1nc2cc(Cl)ccc2o1)c1cccs1,-18.5
Cc1cc(C(=O)Nc2sc3c(c2C#N)CCCC3)no1,-71.0
Cc1cc(N2CCN(C(=O)c3ccco3)CC2)n2nc(-c3cccc(Cl)c3)cc2n1,12.3
C=CS(=O)(=O)c1ccc(Oc2ccc(S(=O)(=O)C=C)cc2)cc1,96.6*
O=C(NCc1ccco1)c1ccc2nc3sc4c(c3c(=O)n2c1)CCCC4,60.0*
O=C(NCc1ccccc1)c1noc2c1CCCCC2,-52.5
c1ccn2c(SCc3cn4ccsc4n3)nnc2c1,-70.7
COc1ccc(C)cc1Cn1c(S(C)(=O)=O)nc2ccccc21,2.7
Cc1cc(C)n(-c2cc(-n3nc(C)cc3C)ncn2)n1,20.3
C=CCc1c(C)nc(SC)nc1Nc1ccc(C(C)=O)cc1,-14.2
CCCNC(=O)c1cc(-c2ccc(Br)cc2)on1,-57.8
SMILES,SF-1 inh
O=c1cc(N2CCN(c3ccccc3)CC2)[nH]c(=O)n1C1CCCCC1,51.6*
COc1cc2c(cc1OC)C(C)N(C(=O)C1COc3ccccc3O1)CC2 (stereo unspecified),7.1
COc1cc(-c2nnc3sc(-c4cccnc4)nn23)cc(OC)c1OC,17.8
c1c2c(cc3sc(N4CCOCC4)nc13)OCCO2,64.8*
COC(=O)C1=C(CSc2nnnn2C)NC(=O)NC1c1cc(C)ccc1C (stereo unspecified),2.9
CCOC(=O)c1snc(C(=O)NC2CCCCC2)c1N,-105.9
CCN(CC)c1ccc(C=N/C(C#N)=C(\N)C#N)cc1,-56.8
CCN(C(=O)c1cc(Cl)ccc1OC)C1CCCCC1,16.8
COC(=O)c1cc2oc3ccccc3c2n1Cc1ccccn1,7.1
Cc1sc2nc3n(c(=O)c2c1C)Cc1ccccc1-3,-56.1
Cc1cnc(NC(=O)c2ccco2)s1,-52.9
NC(=O)C1CCC(NC(=O)OCc2ccccc2)CC1 (stereo unspecified),-6.2
CC(C)CC(NC(=O)OC(C)(C)C)C(=O)NC(C(=O)N1CCCC1C(N)=O)C(C)C (stereo unspecified),12.8
COc1ccc(CCn2c(-c3ccco3)nc3nc4ccccc4nc32)cc1,-29.2
COc1cccc(C(=O)N2CCN=C2SCc2cccnc2)c1OC,-1.0
O=[n+]1c2c(n([O-])c3cc(F)c(F)cc31)CCCC2,6.6
Nc1c(C(=O)NC2CCCC2)sc2nc(-c3cccs3)ccc12,-59.7
Cc1cccc2cc(C#N)c(SCC(=O)N3CC(=O)Nc4ccccc43)nc12,64.3*
CCOC(=O)C(NC(=O)c1ccccc1)(N1CCCC1=O)C(F)(F)F (stereo unspecified),7.6
COc1ccccc1C(=O)Nc1cccc(N(C)S(C)(=O)=O)c1,0.4
CC(C)CC(NC=C1C(=O)OC(C)(C)OC1=O)C(=O)O (stereo unspecified),6.1
COc1cc([C@@H]2c3cc4c(cc3[C@H](O)[C@H]3COC(=O)[C@H]23)OCO4)cc(OC)c1OC,78.2*
CCN1C(=O)N(CN2CCOCC2)C2C1N(CN1CCOCC1)C(=O)N2CC (stereo unspecified),16.5
c1cc(CNc2ccc3c(c2)OCO3)ccn1,-6.9
CCOC(=O)c1cnc(-n2nc(C)cc2C)nc1Nc1ccc2c(c1)OCO2,5.9
SMILES,SF-1 inh
COc1cccc(NC(=O)CSc2nnc(-c3cc(C)n(-c4ccccc4)c3C)o2)c1,66.8*
O=C(NC1CCCc2ccccc21)C1CCN(c2nnc(-n3cccc3)s2)CC1 (stereo unspecified),-23.7
Clc1ccc(C2=Nn3c(nnc3-c3cccnc3)SC2)s1,6.4
[O-][N+]1=c2ccc(Nc3ccccc3)cc2=NC12CCCCC2,61.8*
CCC1Oc2ccccc2N(CC(=O)Nc2ccccc2OC)C1=O (stereo unspecified),-2.6
Cc1cc(C(=O)Nc2sc3c(c2C#N)CCC3)no1,-115.6
O=C(C1CCCN(S(=O)(=O)c2ccccc2)C1)N1CCCc2ccccc21 (stereo unspecified),4.6
Cc1ccccc1-c1noc(-c2ccc(O)cc2)n1,-33.3
COC(=O)c1ccc(CSc2nc3c(cnn3-c3ccccc3)c(=O)[nH]2)o1,-0.2
CCN1C(=O)/C(=C2/Sc3ccc(OC)cc3N2C)SC1=Nc1cccc(O)c1,51.2*
Cn1c(C(=O)NCc2cccs2)cc2oc3ccccc3c21,-54.4
Cc1c(C(=O)Nc2ccccn2)oc2ccccc12,-68.7
COc1cccc(C(=O)Cn2c(Br)nc3c2c(=O)n(C)c(=O)n3C)c1,12.0
Cc1nc(SCC(=O)Nc2c(C)n(C)n(-c3ccccc3)c2=O)[nH]c(=O)c1Cc1ccccc1,-9.2
CCOc1ccccc1-n1c(SCC(=O)Nc2ccc(CC)cc2)nc2n[nH]c(C)c2c1=N,83.9*
CCCN1C(=O)SC(CC(=O)Nc2ccc(Br)cc2)C1=O (stereo unspecified),1.2
COc1ccc(NC(=O)c2cc3ccccc3o2)cc1,-54.4
O=C(NC1(C(=O)NC2CCCCC2)CCCCC1)c1ccc2c(c1)OCO2,-11.3
CC(C)Cn1c(N)c(C(=O)CSc2ccc3c(c2)OCCO3)c(=O)n(C)c1=O,69.3*
CCOc1ccc(NC(=O)c2ccccc2OC)cc1,-73.0
CCOC(=O)c1c(N)sc(C(=O)Nc2ccc3c(c2)OCO3)c1C,52.7*
CCCc1nnc(SCc2ccc(OCC)cc2)n1N,6.1
CC(=O)Cc1nsc(Nc2ccc3c(c2)OCCO3)n1,-67.4
c1csc(-c2ccc3ccccc3n2)c1,-78.9
O=C(CSc1nnnn1-c1ccccc1)Nc1nsc(-c2ccc(Cl)cc2)n1,88.0*
SMILES,SF-1 inh
COc1cc2c(cc1NC(=O)c1cncc(Br)c1)oc1ccccc12,-2.2
CN1CCN(C2=C(Cl)C(=O)N(c3cccc(Cl)c3)C2=O)CC1,15.0
COc1cc(CNC2CCC(C)C2)cc(OC)c1 (stereo unspecified),6.4
CCOC(=O)N1CCN(C(=O)c2ccc3c(SCC(=O)O)c4c(nc3c2)CCC4)CC1,10.0
Cc1ccc2oc(=O)c3cnn(CC(=O)NCCC(C)C)c3c2c1,14.5
CCn1c(SCC(=O)c2ccc3c(c2)OCCO3)nnc1C(C)C,-18.0
CN=c1scc(C)n1/N=C/c1ccc(O)cc1,25.0
Cc1cccc(NC(=O)CSc2nnc(-c3cc(C)n(-c4ccccc4)c3C)o2)c1C,72.7*
CCOc1ccc(N2C(=O)c3cccnc3C2Nc2ccc(C)cc2)cc1 (stereo unspecified),0.2

# Source: PubChem
